Only some compounds are listed: those with a hit (about 6.5% of all), similar ones and a draw of the others.
Vaccinia Venus – qHTS for Stage-Specific Inhibitors of Vaccinia Orthopoxvirus: Venus Reporter Primary qHTS; Potency, µM (titrated, usually from 36.5 µM), inactives show at the highest dose activity change, negative = inhibition, actives largely listed as inhibitors; 330,000 compounds, 0.46% hits; Vaccinia virus Venus reporter expression, fluorescence; calls by dose curve; tested in A549 cells; note: potency is the fitted concentration of half-maximal effect; nearly all actives have a fitted effect of over 30% in size
HCMV inh – qHTS Assay for inhibitors of the human cytomegalovirus (HCMV); HFF cells, HCMV-luciferase reporter, 72 h; stronger effect = lower value; activity change, negative = inhibition, % at 57.5 µM; 410,000 compounds, 4.5% hits; in the data active = activity change below about -60%; inconclusive = no clear call, values can overlap the other calls; inactive = above about -39%
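Cell-based, HFFs, 1000 cells/well, 16 h 37C; cpds in DMSO + HCMV-luc, MOI 1 PFU/cell; 72 h 37C; OneGlo luminescence after 5 min RT; norm. to buffer vs Salinomycin 10uM.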
FMDV antiviral – High Throughput Screening for Foot and Mouth Disease Virus Antivirals. FMDV antiviral cell-based qHTS. AID 1159524, 2015. 410,000 compounds, 1.2% hits. Potency, µM (series often up to 57.9 µM), without a hit: at the highest dose activity change, negative = inhibition, actives largely listed as inhibitors; calls by dose curve; tested in HEK293T cells; note: read-out not given here; potency is the fitted concentration of half-maximal effect; nearly all actives have a fitted effect of over 45% in size
LASV entry inh – qHTS for Inhibitors of binding or entry into cells for Lassa Virus; 300,000 compounds, 1.2% hits; AID 540256, 2011; Potency, µM (top dose mostly 37.9 µM), for inactives: at the highest dose activity change, negative = inhibition, usual class: inhibitors; Lassa virus pseudotype entry inhibition, cell reporter; calls by dose curve; tested in HEK293 cells; note: potency is the fitted concentration of half-maximal effect; nearly all actives have a fitted effect of over 50% in size
Vaccinia mCherry – qHTS for Stage-Specific Inhibitors of Vaccinia Orthopoxvirus: mCherry Reporter Primary qHTS; Potency, µM (series often up to 36.5 µM), without a hit: at the highest dose activity change, negative = inhibition, usual class: inhibitors; AID 720579, 2013; 310,000 compounds, 0.63% hits; Vaccinia virus mCherry reporter infection, fluorescence; calls by dose curve; tested in A549 cells; note: potency is the fitted concentration of half-maximal effect; nearly all actives have a fitted effect of over 35% in size
MARV entry inh – qHTS for inhibitors of binding or entry into cells for Marburg Virus; Marburg virus pseudotyped entry inhibition, cell reporter; Potency, µM (top dose mostly 37.8 µM), without a hit: top-dose activity change, negative = inhibition, hits mostly inhibitors; 300,000 compounds, 1.8% hits; calls by dose curve; tested in HEK293 cells; note: potency is the fitted concentration of half-maximal effect
* = called active by the depositor; i = inactive; u = inconclusive; x = not tested or not shown; [ ] = dose if it differs, or a comment. % is set by controls: 0 for no effect and ±100 for the full control effect.

SMILES	Vaccinia Venus	HCMV inh	FMDV antiviral	LASV entry inh	Vaccinia mCherry	MARV entry inh
C#Cc1ccc(NC(=O)C2(C)CCN2C(=O)Cc2ccc(C(C)C)cc2)cc1 (stereo not given)	-19%	-82*	u	x	13%	x
Cc1nc2cc(NS(=O)(=O)c3c(C)c(C)cc(C)c3C)ccc2s1	u	-82*	-22%	-7%	u	-27%
O=C(C[n+]1ccccc1Br)c1ccc(Cl)cc1	-21%	x	x	x	-2%	x
O=C(c1ccoc1)N1CCN(c2cc(-c3ccncc3)nc3cc(-c4cccc(Cl)c4)nn23)CC1	-18%	-14	u	x	-1%	x
O=C(Cn1c(-c2ccccc2)c[n+]2ccsc12)c1ccccc1	-27%	-62*	50%	x	i	x
CN(C)c1ccc(/C=C/[N+](=O)[O-])cc1	-10%	4	-28%	0%	-2%	-15%
O=C(NCc1cccc(Cl)c1)C1CCCN(c2ncnc3c2nc2n3CCCCC2)C1 (stereo not given)	-5%	-67*	-22%	u	-9%	u
COc1cc(C(CC2=CCCCC2)NC(=O)C(F)(F)F)cc(OC)c1OC (stereo not given)	x	x	x	x	x	1%[14.2 µM]
Cc1nc(NCc2cccc3c2OCO3)sc1-c1ccn(CC2CCCN(C)C2)n1 (stereo not given)	12%	x	34%	x	-7%	x
O=C(Oc1ccc2ccccc2c1Br)N1CCCCCC1	x	-82*	0%	3.3µM*	x	1.2µM*
CC1CCN(S(=O)(=O)c2cn(CC(=O)Nc3ccc(F)c(Cl)c3)c(=O)c3ccccc23)CC1	-3%	-63*	0%	u	-17%	u
CCOc1ccccc1NC(=S)Nc1ncccc1C	u	-61*	5%	u	u	u
CCCN1CNc2c(c(=O)[nH]c(=S)n2CCc2c(Cl)cccc2Cl)C1	-11%	x	x	x	i	x
O=C(NCc1nc2ccccc2[nH]1)C1=C[C@H](c2csc3ccccc23)C[C@H](OCc2ccc(CO)cc2)O1	-26%	-62*	-19%	x	-7%	x
CC(C)=CCCC(C)=CCON=C1C[C@@H](O)[C@@H](O)[C@@H]2[C@H]3C(=O)N(C[C@@H]4CCCO4)C(=O)[C@@H]3CC[C@@H]12	x	x	x	x	x	-5%[14.2 µM]
Cc1ccc(NC(=O)c2cc(S(=O)(=O)N3CCOCC3)c(Br)s2)cc1	-17%	-39	u	10µM*	-26%	-25%
CCOc1ccc(CCNC(=O)c2ccc(OCc3c(C)noc3C)cc2)cc1OCC	-17%	-97*	u	u	-2%	u
O=C(/C=C/c1ccc2ccccc2n1)N1CCN(S(=O)(=O)c2ccc(F)cc2)CC1	x	-80*	u	x	x	x
CC1(C)CC(=O)C(CS(=O)(=O)c2ccccc2)=C(Cl)C1	x	-68*	-17%	x	x	x
O=C1Cc2cc(CCN3CCN(c4nsc5ccccc45)CC3)c(Cl)cc2N1	x	x	x	5.8µM*	x	u
O=[N+]([O-])c1ccccc1S(=O)(=O)N1CCN(c2nc(-c3ccccc3)nc3ccccc23)CC1	-14%	x	x	x	-11%	x
COc1cc(OC)cc(C(=O)NC(C(=O)N2CCc3ccccc3C2)C(C)C)c1 (stereo not given)	u	-1	14%	u	u	11µM*
COc1ccc(C=CC2=C[C@]3(C)C[C@]2(C)[C@H](c2ccc(OC)cc2)CC3=O)cc1	x	x	x	x	x	4%[14.2 µM]
CCCN1CCN(C(=O)c2cc(COc3ccc4ncccc4c3)on2)CC1	-10%	-68*	u	x	i	x
COc1ccc(OC)c(NC(=O)c2c(C)oc3ncnc(N4CCOCC4)c23)c1	-8%	27	-11%	17%[46.1 µM]	i	x
SMILES	Vaccinia Venus	HCMV inh	FMDV antiviral	LASV entry inh	Vaccinia mCherry	MARV entry inh
C=CCn1c(C)cc(C(=O)COC(=O)c2ccc3c(c2)NC(=O)CS3)c1C	-5%	u	u	u	i	11µM*
COc1ccc(CNc2nc(NCc3ccc(OC)cc3)n(C(=O)c3ccncc3)n2)cc1	x	-27	-1%	x	x	x
CCOc1ccc2nc(N[C@@](NC(=O)CC)(C(=O)OC)C(F)(F)F)sc2c1	x	x	x	x	x	2%
NS(=O)(=O)c1ccc(N=Nc2ccc(=O)[nH]c2O)cc1	-3%	-36	4%	11%	-4%	4%
O=C(NC1(Cc2ccccc2)CCN(CCCc2ccccc2)C1=O)c1ccccc1 (stereo not given)	u	-98*	1%	x	i	x
CC(=O)OC1(C(C)=O)CCC2C3CC(C(F)(F)F)C4=CC(=O)CCC4(C)C3CCC21C (stereo not given)	-11%	-29	-6%	u	u	8.9µM*
CC(C)(C)c1ccc(S(=O)(=O)N2CC3CC(C2)c2cccc(=O)n2C3)cc1 (stereo not given)	-10%	-8	x	5%	0%	17%
COc1ccc(-c2nc3c(-c4ccc(Cl)cc4)cnn3cc2C)cc1F	-1%	-76*	-8%	u	2%	0%[46.1 µM]
Cc1cc(C(=O)CCl)c(C)n1CCc1ccc(Cl)cc1	-16%	-98*	22µM*	u	-12%	u
COc1ccccc1NC(=O)Nc1nc(CC(=O)NCc2ccc(F)cc2)cs1	u	-40	40µM*	-1%	u	u
C[C@H](c1ccccc1)N1C[C@@H](COCc2ccccc2)Oc2cccc(N3CCCCC3)c2S1(=O)=O	x	-93*	x	x	x	x
O=C(C(=C1N(Cc2ccc(Cl)nc2)CCN1Cc1ccc(Cl)nc1)[N+](=O)[O-])C(Cl)Cl	x	-4	-3%	x	x	x
O=C(COC(=O)C1CC1)Nc1ccc2c(c1)OCO2	9%	-98*	68%	18%	4%	u
COc1ccc(-n2nnnc2C(c2cccc(OC)c2OC)N2CCC(n3c(=O)[nH]c4ccccc43)CC2)cc1 (stereo not given)	-13%	-35	u	x	3%	x
C[C@H](CCC(=O)OCc1cn(CC(=O)c2ccc(O)cc2)nn1)[C@H]1CC[C@H]2[C@@H]3CC[C@@H]4C[C@H](O)CC[C@]4(C)[C@@H]3C[C@H](O)[C@]12C	x	x	x	6%[46.1 µM]	x	x
CC(=O)Oc1cc2c3c(c1)/C(=C1/SC(=S)NC1=O)C(=O)N3C(C)(C)C=C2C	x	-66*	u	x	x	x
Cc1ccc(F)cc1NC(=O)COC(=O)c1ccc(S(C)(=O)=O)c([N+](=O)[O-])c1	-18%	x	x	x	-16%	x
CCN(CC)c1nc(NC2CCN(C)CC2)c2cc(OC)c(OC)cc2n1	u	x	x	x	-36%	x
COc1ccc(S(=O)(=O)N2CCOCC2)cc1	-5%	x	x	x	-14%	x
Cc1ccc(OCC(=O)Nc2cccc(OCc3cc(=O)n4cccc(C)c4n3)c2)cc1C	-14%	8	-19%	6%[46.1 µM]	-1%	x
S=Cc1nc2ccccc2[nH]1	-10%	x	x	x	31%	x
C=C1C=C(C(F)F)n2ncc(C(=O)NC(C)CC)c2N1 (stereo not given)	-14%	x	x	x	-5%	x
CCN(CC)CCNC(=S)Nc1ccc2nc(N3CCCC3)cc(C)c2c1	x	-30	-12%	u	x	4.1µM*

Screening results from PubChem.
